# Measurements from PubChem BioAssay AID504333 (National Center for Advancing Translational Sciences (NCATS), 2011).
# The whole screen tested about 360,000 compounds, of which about 16,000 (4.4%) were called active. Not shown: some 9% with an inconclusive outcome. The call rests on the fitted dose curve; in most records, active means well fitted inhibition curve with a large enough effect; inconclusive means small, poorly fitted or top-dose-only effect; inactive means no such curve, though single readings can be large or run the other way. Only a selection was taken, and actives are over-represented in it overall.
# Target: Bromodomain adjacent to zinc finger domain protein 2B (Homo sapiens) (UniProt Q9UIF8)
# Experiment: qHTS Assay for Inhibitors of BAZ2B; further: nearly all actives have a fitted effect of over 60% in size
# Settings: AlphaScreen BAZ2B-H3K14Ac peptide displacement; series mostly up to 114 µM; activity change, negative = inhibition: at the top concentration
# Procedure, shortened: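 Protein-peptide AlphaScreen: BAZ2B 50 nM, b-H3K14Ac 50 nM, 1x PBS pH 7.4 + 0.01% Tween-20. Preincubation 30 min RT; cpd 30 min RT (top 110 uM); beads 20 min RT, light-protected.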
# On the % scale 0 is the no-effect control and ±100 the full control effect; potency means the concentration at half of the fitted maximal effect.
# Chain of Bromodomain adjacent to zinc finger domain protein 2B (Homo sapiens) (Q9UIF8 whole entry, looked up, the tested form may be a part): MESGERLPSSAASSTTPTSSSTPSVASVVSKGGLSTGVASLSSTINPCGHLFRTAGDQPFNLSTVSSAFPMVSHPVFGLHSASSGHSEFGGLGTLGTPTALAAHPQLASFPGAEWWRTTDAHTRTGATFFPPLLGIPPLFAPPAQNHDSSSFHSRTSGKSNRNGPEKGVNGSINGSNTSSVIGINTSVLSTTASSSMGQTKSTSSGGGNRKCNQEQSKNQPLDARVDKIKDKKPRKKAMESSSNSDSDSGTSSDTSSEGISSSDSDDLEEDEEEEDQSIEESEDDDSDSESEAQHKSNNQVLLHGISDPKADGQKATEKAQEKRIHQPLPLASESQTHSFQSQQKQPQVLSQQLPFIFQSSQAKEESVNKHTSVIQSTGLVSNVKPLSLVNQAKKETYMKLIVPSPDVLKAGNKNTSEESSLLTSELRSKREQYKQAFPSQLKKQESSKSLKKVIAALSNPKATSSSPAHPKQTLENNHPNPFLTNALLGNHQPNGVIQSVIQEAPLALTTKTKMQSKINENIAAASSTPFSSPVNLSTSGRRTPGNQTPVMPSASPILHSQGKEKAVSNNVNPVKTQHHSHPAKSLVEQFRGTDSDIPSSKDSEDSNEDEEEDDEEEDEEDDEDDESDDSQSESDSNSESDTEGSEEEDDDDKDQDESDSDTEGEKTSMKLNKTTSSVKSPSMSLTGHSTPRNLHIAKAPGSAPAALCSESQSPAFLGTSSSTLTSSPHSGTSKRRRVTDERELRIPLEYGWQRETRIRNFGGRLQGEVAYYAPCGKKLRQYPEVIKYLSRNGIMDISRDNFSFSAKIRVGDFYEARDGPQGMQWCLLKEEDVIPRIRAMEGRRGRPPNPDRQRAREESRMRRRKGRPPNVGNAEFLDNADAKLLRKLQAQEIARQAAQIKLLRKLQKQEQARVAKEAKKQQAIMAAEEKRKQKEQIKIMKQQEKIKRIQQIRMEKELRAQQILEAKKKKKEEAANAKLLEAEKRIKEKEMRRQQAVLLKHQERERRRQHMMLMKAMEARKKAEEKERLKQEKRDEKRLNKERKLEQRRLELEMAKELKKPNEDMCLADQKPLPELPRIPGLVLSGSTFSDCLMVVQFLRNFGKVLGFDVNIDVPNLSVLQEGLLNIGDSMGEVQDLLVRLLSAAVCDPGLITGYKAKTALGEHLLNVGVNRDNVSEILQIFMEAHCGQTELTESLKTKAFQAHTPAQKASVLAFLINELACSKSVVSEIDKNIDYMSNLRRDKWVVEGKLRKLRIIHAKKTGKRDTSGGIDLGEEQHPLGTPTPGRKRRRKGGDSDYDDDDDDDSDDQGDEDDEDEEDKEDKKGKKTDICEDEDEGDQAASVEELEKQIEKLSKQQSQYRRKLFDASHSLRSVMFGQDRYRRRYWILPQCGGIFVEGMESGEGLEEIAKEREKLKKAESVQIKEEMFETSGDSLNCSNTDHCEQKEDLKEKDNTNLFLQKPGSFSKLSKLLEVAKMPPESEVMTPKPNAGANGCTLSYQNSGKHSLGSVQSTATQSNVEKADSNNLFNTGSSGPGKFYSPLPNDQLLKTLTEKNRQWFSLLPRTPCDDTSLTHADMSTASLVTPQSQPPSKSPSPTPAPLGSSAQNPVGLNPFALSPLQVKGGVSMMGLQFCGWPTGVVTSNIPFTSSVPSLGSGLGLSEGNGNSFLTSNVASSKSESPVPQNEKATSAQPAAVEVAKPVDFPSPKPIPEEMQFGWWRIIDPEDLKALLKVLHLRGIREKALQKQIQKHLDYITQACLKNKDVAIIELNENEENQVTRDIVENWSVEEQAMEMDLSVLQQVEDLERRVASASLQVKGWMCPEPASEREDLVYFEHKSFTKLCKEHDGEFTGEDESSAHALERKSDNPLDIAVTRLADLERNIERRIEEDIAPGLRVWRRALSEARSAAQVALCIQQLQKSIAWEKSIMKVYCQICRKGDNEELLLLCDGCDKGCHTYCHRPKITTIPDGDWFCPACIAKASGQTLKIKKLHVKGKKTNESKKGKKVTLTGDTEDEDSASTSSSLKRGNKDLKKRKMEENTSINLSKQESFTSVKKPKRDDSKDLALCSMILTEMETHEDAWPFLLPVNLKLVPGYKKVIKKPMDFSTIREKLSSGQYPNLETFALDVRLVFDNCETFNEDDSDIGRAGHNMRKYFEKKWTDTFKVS
SMILES,"activity change, negative = inhibition",Potency
Cc1cccc(N2CCN(c3ccc(C(=O)O)cc3NC(=O)c3ccccc3F)CC2C)c1 (stereo not given),–,56.2 µM (active)
Cc1ccc(N2CC(C(=O)Nc3ccc(N(C)C)cc3)CC2=O)cc1Cl (stereo not given),-13% (inactive),–
Cc1noc(C)c1/C=N/Nc1ccc2ccccc2n1,1.17% (inactive),–
COc1ccc(Cl)cc1NC(=O)CCC(=O)c1ccc(C)cc1,-0.278% (inactive),–
O=C(CCc1nc(CN2CCN(S(=O)(=O)c3ccc(Br)cc3)CC2)no1)N1CCCCC1,-19.9% (inactive),–
Clc1c(OCCCn2ccnc2)ccc2ccccc12,–,39.8 µM (active)
COc1ccc(Cl)cc1NC(=O)CCn1c(=O)c2cccn2c2ccccc21,-12.5% (inactive),–
CC(C)(C)NC(=O)C(=O)NN=C1CCCCCCC1,-23.6% (inactive),–
C=CCSc1nnc(N2C(=O)C(O)=C(C(=O)c3ccco3)C2c2ccc(F)cc2)s1 (stereo not given),–,50.1 µM (active)
CC(=O)N(C1=C(Cl)C(=O)c2ccccc2C1=O)c1ccc(C(=O)O)cc1,–,28.2 µM (active)
Cn1c(=O)sc2cc(NS(=O)(=O)c3ccc(C(C)(C)C)cc3)ccc21,-24% (inactive),–
Cc1ccc(-c2nn3c(=O)cc(CN4CCN(S(=O)(=O)c5ccc(Cl)cc5)CC4)nc3s2)cc1,-2.85% (inactive),–
COc1ccc(CCNC(=O)CCc2ccccc2O)cc1OC,11.6% (inactive),–
O=C(CSc1ccccc1)Nc1ccc(C(=O)Nc2cccc(O)c2)cc1,3.89% (inactive),–
CCCNC(=S)N1CCC(NC(=O)c2ccc(OC)cc2)CC1,-25.5% (inactive),–
CCn1c2c(c(=O)n3ncc(C(=O)N4CCN(c5ccccc5)CC4)c13)CN(Cc1ccc(OC)cc1)CC2,-4.6% (inactive),–
CCN(CC)CCOCCOc1ccc(Cl)c2ccccc12,–,79.4 µM (active)
CCNCCC(=O)N1c2ccccc2Sc2ccc(NC(=O)OCC)cc21,6.36% (inactive),–
CCCCN(CC)CCCNC(=O)c1nn(C)c2c1CS(=O)(=O)c1ccccc1-2,-1.12% (inactive),–
COc1ccc(-c2nn(CC(=O)Nc3ccccc3F)c3c2cnc2ccc(F)cc23)cc1,0.104% (inactive),–
Cc1cccc(-n2c(N)c(C(=O)N3CCN(C)CC3)sc2=S)c1,-8.65% (inactive),–
COc1ccc2c3c(c(=O)oc2c1OCC(=O)C(C)(C)C)CCCC3,–,79.4 µM (active)

SMILES,"activity change, negative = inhibition",Potency
CCc1nc2nc(C)cc(Nc3ccc(F)c(Cl)c3)n2n1,1.95% (inactive),–
Cc1ccc(CCCOC(=O)C[N+]2(C)CCCCC2)cc1,-29% (inactive),–
Cc1nn(C(C)C(=O)Nc2ccc(C(C)C)cc2)c(=O)c2c1sc1ccccc12 (stereo not given),0.522% (inactive),–
CCC(=O)OCCNc1nc(-c2ccccc2)nc2ccccc12,3.03% (inactive),–
COC(=O)c1cc(NC(=O)CN2CCN(C(C)=O)CC2)cc(C(=O)OC)c1,-8.23% (inactive),–
COc1ccc(NC(=O)Cn2c(=O)n(CCC(C)C)c(=O)c3cccnc32)cc1Cl,-0.608% (inactive),–
COc1ccc(CNC(=O)/C(C#N)=C/c2cccc(OC)c2OC)cc1,17.4% (inactive),–
COc1ccc(CNC(=O)c2cc3c(s2)-c2ccccc2OC3)cc1,1.59% (inactive),–
COc1ccc(SCc2cc(=O)c3ccc(C)c(C)c3[nH]2)cc1,8.96% (inactive),–
CCOc1ccc(NC(=O)C(CC(C)C)N2Cc3ccccc3C2=O)cc1 (stereo not given),1.11% (inactive),–
Cc1oc2ncnc(N3CCCCC3)c2c1C(=O)N1CCN(c2cccc(Cl)c2)CC1,-16.4% [at 57.1 µM] (inactive),–
CN(C)CCOCCOc1ccc(Cl)c2ccccc12,–,50.1 µM (active)
CCOC(=O)Cn1c(=O)n(C2CCCCC2)c2nc(-c3cccc(OC)c3)nc(C(N)=O)c21,-2.28% (inactive),–
COc1cc(C(=O)N(Cc2ccc(C(C)C)cc2)C2CCS(=O)(=O)C2)cc(OC)c1OC (stereo not given),2.98% (inactive),–
Cc1ccccc1CNC(=O)C1CCCN(S(=O)(=O)N(C)c2ccc(F)cc2)C1 (stereo not given),-10.4% (inactive),–
Cc1ccc(-c2nn(-c3ccccc3)cc2/C=C2\SC(=S)N(CCCCCC(=O)O)C2=O)o1,–,6.31 µM (active)
CC(=O)NCCC(=O)Nc1cc(S(=O)(=O)N2CCOCC2)ccc1N1CCOCC1,-10.5% (inactive),–
COc1ccc(CC(=O)Nc2nc3n(n2)C(c2ccccc2)CC(=O)N3)cc1OC (stereo not given),-28.7% (inactive),–
Cc1ccc(OCCCC(=O)N2CCOCC2)c(C)c1,-3.15% (inactive),–
Cc1ccc(Cl)cc1N1CCN(C(=O)c2cnc3c(-c4ccc(F)cc4)c(C)nn3c2C)CC1,-6.09% (inactive),–
Cc1ccccc1CCNC(=O)C1CCN(c2nc3ccccc3nc2C(F)(F)F)CC1,-0.372% (inactive),–
COc1cccc(NC(=O)CSC2=Nc3ccccc3C3=NC(CC(=O)NC4CCCCC4)C(=O)N23)c1 (stereo not given),-0.823% (inactive),–

SMILES,"activity change, negative = inhibition",Potency
COc1ccccc1CNC(=O)CCn1c(=O)c2ccccc2n(CC(=O)Nc2cccc(Cl)c2)c1=O,–,79.4 µM (active)
Cc1cccc(N2CCN(C(=O)CCn3c(=O)c4cccn4c4cccnc43)CC2C)c1 (stereo not given),-36.6% (inactive),–
COCCCn1c(SCC(=O)Nc2ccccc2)nnc1-c1ccncc1,2.13% (inactive),–
O=C(CCc1ccccc1)NNc1ccc(F)cc1,-4.02% (inactive),–
O=C(OCc1cc(=O)n2nc(C3CC3)sc2n1)c1ccccc1Cl,-7.57% (inactive),–
COc1ccc(Cl)cc1C(=O)Nc1ccc(N(C)C(C)=O)cc1,-1.13% (inactive),–
CC(C)CC(=O)N1CCN(Cc2ccccc2Br)CC1,–,50.1 µM (active)
CNC(=O)c1cc2c(ccc3ccccc32)oc1=N,4.85% (inactive),–
COc1cc(OC)c(NC(=O)c2cnc(N3CCCC3)nc2C)cc1Cl,-6.13% (inactive),–
Cc1cccc(NC(=O)CSc2nnc(CNC(=O)c3cccc(C)c3)n2-c2ccccc2)c1,-15.6% (inactive),–
O=C(O)C1=C[C@H](c2cccs2)C[C@H](OCCCCO)O1,–,79.4 µM (active)
CCOc1ccccc1NC(=O)Cn1nnc(C(=O)NCc2cccs2)c1N,-12.9% (inactive),–
COc1ccc(CCNC(=O)CCc2c(C)nc3c(c(C)nn3-c3ccc(C)c(C)c3)c2C)c(OC)c1OC,-17% (inactive),–
CC(C)Cc1nnc(NC(=O)CCc2ccccc2)s1,-3.69% (inactive),–
COc1ccc(C)cc1N(CC(=O)N1CCC(C)CC1)S(=O)(=O)c1ccc(C)cc1,-0.594% (inactive),–
O=C1CN(C(=O)Nc2ccccc2C(F)(F)F)C(c2ccccc2)c2c(sc3c2CCCC3)N1 (stereo not given),-2.91% (inactive),–
Cc1ccsc1/C=N/Nc1ccc(Cl)nn1,-32.3% (inactive),–
CC(C)(C)OC(=O)N1CCC(c2c(C(=O)N3CCc4ccccc4C3)cnn2-c2ccc(F)cc2)CC1,4.44% [at 57.1 µM] (inactive),–
COc1ccc(-c2noc(CSc3nc4ccc(C)cc4[nH]3)n2)cc1,-9.25% (inactive),–
O=C1CC(c2ccc(F)cc2F)c2cc3c(cc2N1)OCO3 (stereo not given),1.9% (inactive),–
Cc1cccc(N=Nc2c(C)[nH]n(-c3ccccc3)c2=O)c1,–,3.16 µM (active)
